# Hit rate of the full screen: of about 53,000 compounds, about 900 (1.7%) showed an effect of 50% or more. This is one part of a sample in which strong results are shown more often than they occur.
# Tested on: Mycobacterium tuberculosis
# Experiment: Cornell - Phenotypic assay to identify agents that inhibit growth of Mycobacterium tuberculosis
# Format: functional
# Set-up: scale not given: direction of the effect not stated beside the values
# Details: 10 mM as filed; unlikely as a test dose
row,Compound,Percent Effect
1,Cc1c(CN2CCCCC2)c(O)n(CCO)c(=O)c1C#N,38.65%
2,CC(C)(C)c1nc(CN(CCO)Cc2cc(Br)ccc2F)no1,21.92%
3,O=S(=O)(c1ccccc1Cl)N1CCC2(CC1)OCCS2,36.27%
4,CCc1cc(C(=O)N2CCC(c3cc4ncccc4cn3)CC2)no1,-43.86%
5,Cc1cccc(-c2nccnc2C2CCN(C)CC2)c1C,-15.39%
6,Cc1ncc2c(n1)CN(Cc1nc(-c3cccs3)no1)CC2,-6.861%
7,Cc1cc(-c2cnc(NC3CCCC3)nc2-c2ccc(C)o2)on1,92.52%
8,O=C(O)C(F)(F)F.c1cc(-c2ccc3c(c2)CCC32CCN(c3nncs3)CC2)ccn1,20.52%
9,CC(C)Oc1cccc(C(O)CNC(=O)Nc2cccs2)c1 (stereo unspecified),105%
10,COCCC1(CNC(=O)Nc2ccc(-n3nccn3)cc2)CCC1,32.79%
11,Cc1cc(O)c(OCC(=O)/N=c2\[nH]c(C)c(C)s2)cn1,27.09%
12,COc1ccc(C(=O)NS(=O)(=O)c2cc(Cl)sc2Cl)cc1OC(F)F,76.92%
13,Cc1noc(C)c1C(C)NC(=O)N1CCN(c2cccs2)CC1 (stereo unspecified),32.97%
14,O=S(=O)(NC1CCCCC12OCCO2)c1ccc2c(c1)OCCO2 (stereo unspecified),44.93%
15,Cc1cccc(CN2CCC(Cc3ccccc3F)CC2)n1,56.1%
16,Cc1cnc2n(c1=O)C(CC(=O)NCc1ccco1)CS2 (stereo unspecified),22.84%
17,CC(Nc1nc(-c2ccccc2)nc2c1CCNCC2)c1cccnc1 (stereo unspecified),76.64%
18,Cc1csc(CN2C[C@@H]3COC[C@]3(C(=O)NCc3ccco3)C2)n1,99.79%
19,CN(Cc1cccs1)C1CCC[C@@H]2CN(C(=O)c3cccn3C)C[C@H]12 (stereo partly specified),28.44%
20,CNC(=O)CN1CCC(CN(C)CCSc2ccccc2)CC1,4.331%
21,Cc1ccc(CCCC(=O)N(C)CCN2CCOCC2)cc1,-37.37%
22,CCN1CCC(CNCc2c[nH]nc2C(C)(C)C)C1.Cl (stereo unspecified),10.08%
23,O=C(NCC[S+]([O-])c1ccccc1)c1ccc2[nH]c(=O)[nH]c2c1 (stereo unspecified),15.24%
24,CCC(NC(=O)NCC(=O)NC(C)C)c1cc(F)ccc1F (stereo unspecified),5.032%

row,Compound,Percent Effect
1,O=C(c1cc(-c2cccs2)cs1)N1CCSCC1,48.33%
2,O=C(c1cncs1)N1CCC(c2cnccn2)CC1,7.442%
3,Cc1nnc(N2CC[C@H](OCC3CC3)[C@@H](Cc3ccccc3)C2)s1.O=C(O)C(F)(F)F,73.55%
4,COCC(=O)Nc1nccn1Cc1ccc(Br)cc1,26.85%
5,Cc1cccc(-c2noc(CN3CC(n4cc(C)cn4)C3)n2)c1,51.38%
6,COCCN1CCC2(CCN(Cc3ccc(OC)cc3)CC2)C1=O.O=C(O)C(F)(F)F,-13.5%
7,CN(C)C1Cc2ccccc2N(S(=O)(=O)c2ccc(C#N)cc2)C1 (stereo unspecified),12.67%
8,CCc1nccn1C1CCCN(C(=O)c2cccc3c2OCO3)C1 (stereo unspecified),-43.9%
9,O=C(Nc1cncc(Br)c1O)c1ccon1,105.3%
10,Cc1ccnn1CCC(=O)N1CCCC[C@@]2(C)[C@@H]1CCC(=O)N2C,-72.7%
11,O=c1[nH]c(CCN2CCCC(Cn3cncn3)C2)nc2ccccc12 (stereo unspecified),33.45%
12,Cc1noc(-c2c[nH]nc2C2CCCN2C(=O)c2ccccc2)c1C (stereo unspecified),-2.6%
13,CCn1cc(NC(=O)CN2CCC(Oc3ccc(F)cc3)CC2)c(C)n1.Cl,59.25%
14,CC(=O)N1CC2(CCNCC2)c2cc(Cl)ccc21.Cl,63.2%
15,Cc1noc(C(C)Nc2ccc3c(c2)CCC3)n1 (stereo unspecified),-0.4193%
16,CC(=O)NCCNc1nc(-c2ccccn2)nc2c1c(C)nn2C,12.46%
17,CC(C)N(C(=O)CCc1ccco1)C1CCOCC1,2.754%
18,Cc1nnc(CN(Cc2cccc(Br)c2)C2CC2)o1,22.14%
19,Cc1ccccc1CN1CCCN(C(=O)c2ccn(C)c(=O)c2)CC1,-39.51%
20,CC1CCCN(c2ncc(-c3ccccc3F)c(-c3nccn3C)n2)C1 (stereo unspecified),50%
21,CCn1ncnc1C1CC(=O)NCc2nc(N3CCOCC3)sc21 (stereo unspecified),3.2%
22,CCc1n[nH]c(C(=O)NCCn2nccc2C)c1C,-14.26%
23,CNC(=O)c1sc2ccccc2c1C1CCN(c2nc(C)cc(C)n2)C1 (stereo unspecified),14.17%
24,NC(=O)C(NC(=O)COC1CCCC1)c1ccccc1 (stereo unspecified),21.89%

row,Compound,Percent Effect
1,CCC1CN(CCCO)c2ccccc2O1 (stereo unspecified),66.97%
2,CN1CCC(NC(=O)Nc2ccc(F)c(Br)c2)C1=O (stereo unspecified),-9.143%
3,Cc1nnc(Nc2cccc(C3CCCN(Cc4ncc[nH]4)C3)n2)s1 (stereo unspecified),-14.35%
4,O=C(C1=CCCC1)N1C[C@@H]2COC[C@]2(COCc2ccncc2)C1,-20.46%
5,CCOc1ccc(Br)cc1-c1cc(N)[nH]n1.Cl,-17.72%
6,CN(Cc1ccc(F)cc1)CC1(O)CCN(C(=O)c2ccccn2)C1 (stereo unspecified),17.87%
7,Cc1cc(C)nc(N2CCC(Cn3cc(C(N)=O)cn3)CC2)n1,-23.62%
8,CC(C)CC(=O)N1CC(=O)c2sc(NCCc3ccccc3)nc2C1,-41.09%
9,COc1ccc(NC(=O)Cn2c(=O)nc(N)c3cc(C)sc32)cc1,0.3474%
10,Cc1cnc(C(=O)N2CCN3C[C@H](OCc4cccnc4)C[C@H]3C2)cn1,-31.84%
11,c1ccc(N(CCn2cncn2)CC2CC2)cc1,-28.11%
12,O=C(NC1CCCN(CCc2ccccc2)C1)c1ccccn1 (stereo unspecified),35.43%
13,CC(NC(=O)NCc1ccccc1F)(C(=O)O)c1ccco1 (stereo unspecified),-0.26%
14,COCC1CN(Cc2ccccn2)Cc2cn(C)nc21.O=C(O)C(F)(F)F.O=C(O)C(F)(F)F.O=C(O)C(F)(F)F (stereo unspecified),31.55%
15,Cc1c(Cl)cccc1NC(=O)N1CCN(Cc2ccccn2)CC1,28.2%
16,Cc1ccc(C)c(S(=O)(=O)NCCNc2ccc(-n3cccc3)nn2)c1,29.41%
17,Cc1ccccc1CC(=O)N[C@@H]1CCC[C@@H](N2CCNC(=O)C2)[C@@H]1O,3.763%
18,Cc1nc(NC2CCN(S(=O)(=O)c3ccccc3)CC2)[nH]c(=O)c1C,-2.855%
19,COc1cccc2c1ccn2CCNC(=O)CC(C)C,-27.68%
20,CN(Cc1cccc(F)c1)Cc1nc2c(cnn2C)c(=O)[nH]1,-23.35%
21,CC(C)c1n[nH]c(C(=O)Nc2ccnn2C(C)C)c1Br,-19.54%
22,Cc1cc(NCCO)nc2[nH]nc(N)c12,15.94%
23,Cn1cc(-c2ccc(C3CCCCN3Cc3cccnc3)cn2)cn1 (stereo unspecified),36.92%
24,CCN(Cc1ccc2c(c1)OCCO2)S(=O)(=O)N(C)C(C)C,54.92%

row,Compound,Percent Effect
1,CC(C)CCNc1nc(C(=O)NC2CC2)cs1,44.5%
2,Cc1cc(CN2CCN(CC3CC3)[C@@H]3CS(=O)(=O)C[C@@H]32)ccc1F,-1.418%
3,O=C(c1cnn2c(-c3ccco3)ccnc12)N1CCCCCC1,38.47%
4,CC1CCC(NS(=O)(=O)CC(=O)Nc2ccc(N3CCCC3)cn2)CC1 (stereo unspecified),-5.738%
5,CC(=O)N1CCO[C@@H]2CN(S(=O)(=O)c3ccc(C)cc3)CC[C@@H]2C1,-25.36%
6,C=C(C)CNc1nc(CS(=O)(=O)c2ccccc2)cs1,8.279%
7,CCS(=O)(=O)Nc1ccc(C(=O)NCCCN2CCCC2)cc1,-15.51%
8,COCCNC(=O)c1ccccc1-n1cc(CN)cn1,-18.17%
9,CCOCC1CCN(C(=O)C(c2ccccc2F)N(C)C)CC1 (stereo unspecified),28.27%
10,CCC1CCCCN1C(=O)Cn1nc(-c2cc(C)oc2C)cc(N)c1=O (stereo unspecified),52.47%
11,COc1ccc(CN2CC[C@@H]3[C@H]2CCC(=O)N3c2cnn(C)c2)cc1.O=C(O)C(F)(F)F,-0.7852%
12,O=C(O)C(F)(F)F.O=C(O)C(F)(F)F.O=C(c1cccnc1)N1CCC[C@]2(C[C@H](Oc3ncccc3F)CO2)C1,-30.18%
13,CN1C[C@H](O)[C@]2(CCN(Cc3ccc(OC(F)(F)F)cc3)C2)S1(=O)=O,30.47%
14,CCc1nnc(CN(C)c2cc(C)nc3c(C)c(C)nn23)o1,-22.97%
15,CN(CC(=O)NCCc1ccccn1)C(=O)c1cccs1,-9.987%
16,CCc1ncc(C(=O)N(C)C(C)c2ccc3c(c2)OCCO3)cn1 (stereo unspecified),-2.31%
17,Cc1ccoc1C(=O)NC1CCN(Cc2ccccc2C#N)CC1,-4.356%
18,CCS(=O)(=O)NCCCNc1cc(N2CCCC2CO)ncn1 (stereo unspecified),22.16%
19,Cc1ccc(-c2nc(CCNC(=O)NCC(C)(C)C(N)=O)co2)cc1,-1.516%
20,c1cc(CN2CCCCC2c2ccc(Nc3cnccn3)nc2)ccn1 (stereo unspecified),73.82%
21,CCOc1ncccc1NC(=O)N1CCC(n2cncn2)CC1,14.59%
22,O=S(=O)(c1ccc(F)cc1F)N1CCCCC1c1nnc2n1CCCC2 (stereo unspecified),10.12%
23,CC(C)c1nc(CSc2nnc(C3CC3)n2CC(N)=O)no1,15.19%
24,CC(=O)c1ccc(NC(=O)NCc2cccc(N(C)C)n2)cc1C,76.43%
